Screens (PubChem BioAssay)
This is a sample that favours compounds with a hit; in the whole collection about 10% have one here.
ALOX12 inhib = qHTS Assay for Inhibitors of 12-hLO (12-human lipoxygenase); Polyunsaturated fatty acid lipoxygenase ALOX12 (Homo sapiens), P18054; purified 12-hLO, xylenol orange hydroperoxide absorbance; Potency, µM (doses to about 57.1 µM), for the others: at the top dose activity change, negative = inhibition, most hits filed as inhibitors; AID 1452, 2008; 150,000 tested, 0.12% active; active = well fitted inhibition curve with a large enough effect; inconclusive = small, poorly fitted or top-dose-only effect; note: potency is the fitted concentration of half-maximal effect; nearly all actives have a fitted effect of over 55% in size
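Hydroperoxide formation by human 12-lipoxygenase from 40 uM arachidonic acid was followed colorimetrically via ferric-xylenol orange complex, using the 573/405 nm absorbance ratio. Enzyme concentration was 150 nM, with 30 min reaction at room temperature.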
ALDH1A1 inh = qHTS Assay for Inhibitors of Aldehyde Dehydrogenase 1 (ALDH1A1) | Potency, µM (series often up to 75.3 µM), for inactives: top-dose activity, negative = inhibition, usual class: inhibitors | Purified ALDH1A1, NADH fluorescence, propionaldehyde substrate | 220,000 tested, 7.3% active | AID 1030, 2008;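 note: potency is the fitted concentration of half-maximal effect; plate controls were no enzyme wells and a reference inhibitor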
Lamin A splicing = qHTS Assay for Modulators of Lamin A Splicing. HeLa LMNA splicing GFP/RFP minigene ratio, 48 h. Potency, µM (doses to about 46.1 µM), inactives show at the highest dose ratio change, negative = inhibition, usual class: inhibitors. AID 1487, 2009. 200,000 tested, 0.01% active; active = well fitted inhibition curve with a large enough effect in the signal ratio, with a control signal flat, not every such curve was filed as active; inconclusive = small, poorly fitted or top-dose-only effect, or effect the other way, or a change in a side signal; the % refers to the signal ratio; note: potency is the fitted concentration of half-maximal effect
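S3 HeLa cells stably expressing lamin A-EGFP splicing minigene plus DsRed2, 600 cells/well, 48 h compound exposure at 37C. Laser-scanning cytometry; analysed as GFP (500-530 nm)/RFP (575-640 nm) total intensity ratio; 0.5% DMSO vehicle.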
HPGD block = qHTS Assay for Inhibitors of HPGD (15-Hydroxyprostaglandin Dehydrogenase); 15-hydroxyprostaglandin dehydrogenase [NAD(+)] (Homo sapiens), P15428; purified HPGD, NADH fluorescence kinetic, PGE2 substrate; Potency, µM, without a hit: at the highest dose activity change, negative = inhibition, most hits filed as inhibitors; 150,000 tested, 4.3% active; AID 894, 2007; note: potency is the fitted concentration of half-maximal effect
Target sequence (P15428 whole entry, looked up): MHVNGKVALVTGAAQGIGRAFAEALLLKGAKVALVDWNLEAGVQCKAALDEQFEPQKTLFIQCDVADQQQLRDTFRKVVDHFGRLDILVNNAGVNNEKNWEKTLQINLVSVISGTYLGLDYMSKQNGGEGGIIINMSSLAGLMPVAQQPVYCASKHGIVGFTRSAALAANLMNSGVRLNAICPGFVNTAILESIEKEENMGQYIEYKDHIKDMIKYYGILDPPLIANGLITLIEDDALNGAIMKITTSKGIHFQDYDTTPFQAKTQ
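20 nM HPGD preincubated 15 min at room temperature with compound in 50 mM Tris-HCl pH 8, 0.01% Tween 20. Started with 1 mM NAD+ and 30 uM prostaglandin E2; NADH fluorescence (360/450 nm) read 5 times over 30-s intervals, last minus first.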
PNC inhibitor = High Content Assay for Compounds that inhibit the Assembly of the Perinucleolar Compartment; PC3M PTB-GFP, PNC prevalence imaging, 16 h; hits give low values; activity change (PNC), negative = inhibition, % at 10 µM; 140,000 tested, 3.1% active;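 active = readout at or below -70, meaning at least 70% loss of cells showing the perinucleolar compartment, a nuclear body marking cancer cells; inconclusive = readout between -30 and a set limit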;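 note: plate controls were DMSO wells for no effect and camptothecin positive control wells for full effect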
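PC3M cells stably expressing PTB-GFP, 750–1000 cells/well, treated 16 h at 37 °C with compound (23 nl of library stock), in duplicate. After paraformaldehyde fixation and Hoechst stain, imaged at 20x; PNC prevalence scored by image analysis.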
Numbers without * were called inactive; ? = inconclusive; nt = no result given; ! = not active in a repeat; [ ] = another dose, or the depositor's remark. Unless noted, calls come from the whole dose curve; as a rule, active = well fitted inhibition curve with a large enough effect (not every such curve was filed as active); inconclusive = small, poorly fitted or top-dose-only effect, or another doubt; inactive = no such curve, though single readings can be large or run the other way. Unless noted, % is set by controls: 0 for no effect and ±100 for the full control effect.

SMILES | ALOX12 inhib | ALDH1A1 inh | Lamin A splicing | HPGD block | PNC inhibitor
CC1=C(\C=C/C(C)=C/C=C\C(C)=C\C(=O)O)C(C)(C)CCC1 | -11% | 35µM*! | ? | -7% | nt
CC(Oc1ccc(Cl)cc1Cl)C(=O)NC1CCSC1=O (configuration not stated) | 0% | 12% | -3% | 14µM* | 12
Cc1ccc(C(=O)OCn2ncc(Cl)c(Cl)c2=O)cc1 | -9% | 1.4µM* | ? | 28µM* | ?
Cn1ccc(-c2ccccc2)n1 | nt | 5% | nt | nt | nt
Cn1cc(S(=O)(=O)N2CCCCC2)cc1C(=O)N1CCN(c2ccc(F)cc2)CC1 | nt | nt | 3%[46 µM] | nt | nt
Cc1ccc(C)n1CCN1CCN(CC(=O)Nc2cc(C(F)(F)F)ccc2Cl)CC1 | -2% | 28µM* | ? | -13% | 30
CCOC(=O)SC1=N/C(=C\c2ccc(N(C)C)cc2)C(=O)S1 | -3% | 5µM* | -9% | -22% | 40
CCN(c1cccc(C)c1)S(=O)(=O)c1ccc(O)c(C(=O)O)c1 | -2% | ? | nt | ? | nt
C=C(C)C(=O)OCC(C)O (configuration not stated) | 5% | -1% | nt | -3% | nt
CCCn1c(SCC(=O)Nc2nonc2C)nnc1-c1ccoc1C | 4% | 0% | 3% | -4% | 6
Cc1ccc(NC(=O)c2ccccc2NC(=O)Cc2ccccc2)cc1 | -4% | -7% | -7% | -1% | ?
Cn1c(=O)c2[nH]c(SCCN3CCOCC3)nc2n(C)c1=S | 3%[11.4 µM] | -11%[13.5 µM] | nt | 5.6µM* | nt
O=C(NCc1ccccn1)c1ccc(Cl)cc1Cl | -5% | 7% | -8% | 20µM* | ?
CCn1nnnc1SCC(=O)c1cc(OC)ccc1OC | -9% | 14µM* | 10% | -22% | -5
Clc1ccc(CSc2nnc(-c3cccnc3)n2Cc2ccco2)c(Cl)c1 | ? | 4.5µM* | ? | 14µM* | 11
CN(C)c1ccc(/C=c2/sc3n(c2=O)NC2(c4ccccc4)N(C)C(=O)N(C)C2(c2ccccc2)N=3)cc1 (configuration not stated) | 0% | 12% | -2% | -6% | -84*
COC(=O)c1ccccc1NC(=O)CSc1nnnn1-c1ccc(C)cc1C | -2% | ? | ? | -19% | -6
O=C(COc1ccccc1)NNC(=S)NC(=O)c1ccccc1 | nt | 22µM* | -17%[46 µM] | nt | nt
CCCCn1c(-c2csc3c2CCCC3)n[nH]c1=S | ? | ? | -11% | 16µM* | -4
COc1cccc(/C=c2\sc3nc(-c4cccs4)nn3c2=O)c1OC | -8% | 4% | 4% | 14µM* | ?
COc1cccc(Nc2ncc3nc(-c4cc(F)cc(F)c4)c(=O)n(C4CC4)c3n2)c1 | -1% | 16% | nt | -3% | nt
CCOc1cc(C=O)cc(Cl)c1OCC(N)=O | nt | 7.1µM* | nt | nt | nt
COc1ccc(OC)c2c1C(=O)c1ccccc1C2=O | -21% | 7.9µM* | ? | -4% | -27
CSc1nc(N)nc(SCCS(=O)(=O)c2ccc(Cl)cc2)c1C#N | -12% | 2.5µM* | ? | -29% | 223
Cc1cccc2c1N(CCCOc1ccc(C(C)(C)C)cc1)C(=O)C2=O | -20% | 0.089µM* | ? | 8.9µM* | ?
SMILES | ALOX12 inhib | ALDH1A1 inh | Lamin A splicing | HPGD block | PNC inhibitor
Cc1ccc(CNC(=O)CSc2nc3ccsc3c(=O)n2-c2ccc(C(=O)O)cc2)cc1 | nt | nt | 16%[46 µM] | nt | nt
Cc1ccc(OCCn2c(=S)[nH]c3c(N)ncnc32)cc1 | nt | 7.9µM* | ? | nt | nt
CCC(C)NC(=O)[C@H](CSCc1ccccc1)N1Cc2ccccc2C1=O (some centres not stated) | -2% | -5% | 4% | -7% | -82*
COc1cc(NC(=O)C2CCN(S(=O)(=O)c3c(C)noc3/C=C/c3c(C)cc(C)cc3C)CC2)cc(OC)c1 | nt | nt | 11%[46 µM] | nt | nt
COc1ccc(C(=O)NCC(c2cccnc2)N2CCc3ccccc3C2)cc1OC (configuration not stated) | nt | nt | -6%[46 µM] | nt | nt
CCOCCn1ccc2c(OCC(=O)Nc3ccc(OC(F)(F)F)cc3)cccc2c1=O | nt | nt | -9%[46 µM] | nt | nt
C/C=C/OC(=O)NC(c1ccccc1)[C@]1(C(C)=O)CCCC1=O (some centres not stated) | nt | 4%[13.5 µM] | nt | nt | nt
